Test results from PubChem BioAssay (NCATS).
Unmarked numbers belong to inactive results. Records with an inconclusive call do not appear. Entries that show only a call come without a potency. Calls of active or inactive are those of the source. Unless noted, calls follow the shape of the dose curve; as a rule, active = well fitted curve in either direction with a large enough effect (not every such curve was filed as active); inconclusive = small, poorly fitted or top-dose-only effect, or another doubt; inactive = flat fitted curve, though single readings scatter.

Legend:
[1] = Cell Viability - BJ (AID 421; calls by dose curve;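 also: potency is read from the fitted curve at half-maximal effect; cells exposed to compound for 40 hours at 37 °C before readout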); conditions: BJ fibroblast viability, qHTS
Outline: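 Luminescent ATP signal (CellTiter-Glo, 20 min at room temperature) served as the read-out of viable BJ cells after 40 hours of compound treatment. Responses were scaled between DMSO and 100 uM tamoxifen, and AC50 values were obtained by Hill modeling.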

[2] = Cell Viability - Jurkat (AID 426;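 active = dose-dependent loss of cell ATP signal giving a full or clear fitted curve, ranked by lower potency value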;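 also: potency is read from the fitted curve at half-maximal effect; cells exposed to compound for 40 hours at 37 °C before ATP read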); conditions: qHTS
Outline: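 Cells of the human T-cell leukemia line Jurkat (E6-1) are seeded at 5000 per well, treated with compound across a concentration range for 40 hours at 37 °C, then lysed with CellTiter-Glo; luminescence reports ATP.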

[3] = Cell Viability - Hek293 (AID 427;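 active = compounds whose dose-response curve shows a full or clear partial loss of cell viability, called from curve shape rather than a numeric limit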;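 also: potency is read from the fitted curve at half-maximal effect; cells exposed to compound for 40 hours at 37 °C before reading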); conditions: qHTS
Outline: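 Luminescent ATP read-out (CellTiter-Glo, 20 min RT) after 40 hr compound exposure at 37 °C in complete medium. Signal normalized to DMSO (basal) and 100 uM tamoxifen (100% inhibition); concentration-response fitted with the standard Hill equation to give AC50.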

[4] = Cell Viability - HepG2 (AID 433; calls by dose curve;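 also: potency is read from the fitted curve at half-maximal effect; potency for ATP loss meaning cytotoxicity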); conditions: qHTS
Outline: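 ATP luminescence (CellTiter-Glo) after 40 h compound exposure, 37 °C, HepG2, 1500 cells/well, complete medium. Normalized: DMSO = basal, 100 uM tamoxifen = 100% inhibition. AC50 via standard Hill equation.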

[5] = Cell Viability - MRC5 (AID 434; calls by dose curve;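 also: potency is read from the fitted curve at half-maximal effect; potency reflects cytotoxicity seen as loss of intracellular ATP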); conditions: MRC5 lung fibroblast viability, qHTS
Outline: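 AC50 values come from Hill-equation fits of intracellular ATP loss, measured by CellTiter-Glo luminescence. Normal lung fibroblasts (MRC5) had 40 hr compound treatment at 37 C, normalized between DMSO and 100 uM tamoxifen.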

[6] = molecular target: Mitogen-activated protein kinase 10 (Mus musculus) (UniProt Q61831); assay: JNK3 AlphaScreen Assay (AID 530); conditions: JNK3 lysate, c-Jun phosphorylation; series mostly up to 57.1 µM;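 also: kinase came from lysate of stimulated human HepG2 cells; signal reports phosphorylation of biotinylated GST-cJun 1-79 at Ser73 with 10 µM ATP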
Outline: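 qHTS titrations with 15 min compound pre-incubation before adding ATP (10 uM final). Read-out: AlphaScreen of Ser73-phosphorylated biotin-GST-cJun using HepG2 lysate JNK3 activated by IL-1β and TNFα.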

[7] = Cell Viability - N2a (AID 540; active = well fitted curve in the direction sought with a large enough effect; an effect the other way counts as inactive or inconclusive; also: nearly all actives have a fitted effect of over 45% in size); conditions: N2a mouse neuroblastoma cell viability; series mostly up to 92.2 µM
Outline: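 Cytotoxicity was scored as loss of cellular ATP in N2a cells, a mouse neuroblastoma line. Compounds are applied in a qHTS concentration series for 40 hr at 37 °C.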

[8] = Cell Viability - HUV-EC-C (AID 542; active = well fitted curve in the direction sought with a large enough effect; an effect the other way counts as inactive or inconclusive; also: nearly all actives have a fitted effect of over 35% in size); conditions: HUV-EC-C endothelial cell viability, qHTS; series mostly up to 92.2 µM
Outline: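 Cells were seeded at 1000 per well and incubated 5 hr at 37 °C before compound addition. After 40 hr at 37 °C, CellTiter-Glo reagent was added for 20 min and luminescence read. AC50 values came from Hill-equation modelling.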

[9] = Cell Viability - H-4-II-E (AID 543; active = well fitted curve in the direction sought with a large enough effect; an effect the other way counts as inactive or inconclusive; also: nearly all actives have a fitted effect of over 35% in size); conditions: H-4-II-E rat hepatoma viability; series mostly up to 92.2 µM
Outline: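 Cells seeded at 1500 per well and rested 5 hr; compounds added; 40 hr incubation at 37 °C; CellTiter-Glo added, 20 min at room temperature; luminescence read. Hill-equation fits gave AC50.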

[10] = Cell Viability - SH-SY5Y (AID 544; active = well fitted curve in the direction sought with a large enough effect; an effect the other way counts as inactive or inconclusive; also: nearly all actives have a fitted effect of over 55% in size; also: potency is read from the fitted curve at half-maximal effect); conditions: SH-SY5Y neuroblastoma cell viability; series mostly up to 92.2 µM
Outline: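 Cells were plated at 1500 per well and allowed 5 hr at 37 °C. Compounds were added across a concentration range and incubated 40 hr at 37 °C. CellTiter-Glo was added for 20 min at room temperature before luminescence reading.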

[11] = Cell Viability - Renal Proximal Tubule (AID 545; active = well fitted curve in the direction sought with a large enough effect; an effect the other way counts as inactive or inconclusive; also: nearly all actives have a fitted effect of over 40% in size); conditions: renal proximal tubule cells viability; series mostly up to 91.7 µM
Outline: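 Rat kidney proximal tubule cells, freshly isolated; 1000 cells/well, 5 hr settle, compound 40 hr 37 °C. CellTiter-Glo 20 min RT, luminescence read. AC50 by standard Hill fit.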

[12] = Cell Viability - Mesenchymal (AID 546; active = well fitted curve in the direction sought with a large enough effect; an effect the other way counts as inactive or inconclusive;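 also: cells exposed to compound for 40 hours before reading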); conditions: mesenchymal cells viability, qHTS; series mostly up to 91.7 µM
Outline: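 CellTiter-Glo luminescence (intracellular ATP, 20 min room temperature) after 40 hr compound exposure at 37 °C of 1000 glomerulus-derived human kidney mesenchymal cells/well; AC50 values obtained by fitting qHTS concentration-response data to the Hill equation.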

[13] = AP1 Signaling Pathway (AID 357); conditions: ME-180 AP-1-bla reporter, EGF-induced, beta-lactamase ratio, 5 h; series mostly up to 17.2 µM;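 also: ME-180 reporter cells stimulated with EGF at its EC50 level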
Outline: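 In this screen, ME-180 cells in Opti-MEM with 0.5% dialyzed FBS received EC50 EGF and compound titrations for 5 h. AP-1 reporter beta-lactamase was detected via CCF4 ratio, giving AC50 for positive and negative modulators.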

[14] = NFAT Signaling Pathway (AID 444); conditions: Jurkat NFAT-bla M1, carbachol, beta-lactamase ratio, 5 h;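 also: carbachol stimulus at about its EC50 of 1 µM final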
Outline: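 Read-out: CCF4 FRET ratio (460 nm/530 nm) after 1 h RT dye loading, used for %activity and AC50 from titration series. Cells: Jurkat NFAT-β-lactamase/M1 line, treated with compound plus 1 uM carbachol for 5 h, 37 °C.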

[15] = Stat Signaling Pathway (AID 446); conditions: ME-180 (cervical carcinoma) SIE beta-lactamase reporter, IL-6 stimulated, 5 h; series mostly up to 17.2 µM;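 also: ME-180 cervical cancer cells given 40 pM IL-6 alongside compound; SIE-controlled beta-lactamase reporter measured as 460/530 nm FRET emission ratio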
Outline: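 Compound effects on IL-6-induced STAT reporter activity were measured in ME-180 cells. After overnight culture, cells were co-treated with 40 pM IL-6 for 5 hrs before beta-lactamase substrate loading at room temperature.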

[16] = molecular target: Glucocorticoid receptor (Homo sapiens) (UniProt P04150); assay: GR-GFP Redistribution (AID 450;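 active = compounds whose dose series gives a full or clear partial fitted curve of increased nuclear translocation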; also: potency is read from the fitted curve at half-maximal effect); conditions: U2OS GR-GFP nuclear translocation, laser cytometry, 2 h
[17] = molecular target: Glucocorticoid receptor (Homo sapiens) (UniProt P04150); assay: GR-EFC Redistribution (AID 451; calls by dose curve; also: potency is read from the fitted curve at half-maximal effect); conditions: CHO-K1 GR-EFC translocation, beta-gal luminescence, 2 h
Outline: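 Translocation of GR-ED fusion to nuclear EA restores b-gal, read by luminescence after 1 h room-temperature detection. Engineered CHO-K1 biosensor cells, 1,000/well, exposed 2 h at 37 C to titrations up to 46 uM final.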

[18] = molecular target: 3',5'-cyclic-AMP phosphodiesterase 4B (Homo sapiens) (UniProt Q07343); assay: qHTS Assay for Inhibitors of PDE-IV (AID 607; active = well fitted activation curve with a large enough effect in the main read-out, with a control signal flat, not every such curve was filed as active); conditions: HEK293 ACTOne CNG channel cells, membrane potential fluorescence; series mostly up to 22.9 µM
Outline: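 ACTOne HEK293 cells carry a modified cAMP-gated CNG channel and express endogenous PDE4; plated 1000 cells/well, compounds up to 22.9 uM final. Membrane-potential dye fluorescence (ex 535/em 590) was read; parental cells received 10 uM forskolin + 100 uM RO 20-1724.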

[19] = Cell Viability - NIH 3T3 (AID 541; active = well fitted curve in the direction sought with a large enough effect; an effect the other way counts as inactive or inconclusive; also: nearly all actives have a fitted effect of over 25% in size); conditions: NIH 3T3 cell viability, qHTS; at 92.2 µM (top of the series)
Outline: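 Cells seeded at 1000/well, rested 5 hr at 37 °C, then dosed and incubated 40 hr at 37 °C. CellTiter-Glo added, 20 min room temperature, luminescence read. AC50 by Hill fit.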

[20] = molecular target: Cytochrome P450 1A2 (Homo sapiens) (UniProt P05177); assay: p450-cyp1a2 (AID 410; calls by dose curve); conditions: recombinant CYP1A2, luciferin-ME demethylation, luminescence; series mostly up to 57 µM
Outline: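 O-Demethylation of luciferin 6' methyl ether by human CYP1A2 is monitored as luciferase luminescence. Substrate sits at Km (100uM); enzyme is 20nM. Values are scaled to 57 uM furafylline as maximal inhibition.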

Cytochrome P450 1A2 (Homo sapiens), sequence (P05177 whole entry, looked up): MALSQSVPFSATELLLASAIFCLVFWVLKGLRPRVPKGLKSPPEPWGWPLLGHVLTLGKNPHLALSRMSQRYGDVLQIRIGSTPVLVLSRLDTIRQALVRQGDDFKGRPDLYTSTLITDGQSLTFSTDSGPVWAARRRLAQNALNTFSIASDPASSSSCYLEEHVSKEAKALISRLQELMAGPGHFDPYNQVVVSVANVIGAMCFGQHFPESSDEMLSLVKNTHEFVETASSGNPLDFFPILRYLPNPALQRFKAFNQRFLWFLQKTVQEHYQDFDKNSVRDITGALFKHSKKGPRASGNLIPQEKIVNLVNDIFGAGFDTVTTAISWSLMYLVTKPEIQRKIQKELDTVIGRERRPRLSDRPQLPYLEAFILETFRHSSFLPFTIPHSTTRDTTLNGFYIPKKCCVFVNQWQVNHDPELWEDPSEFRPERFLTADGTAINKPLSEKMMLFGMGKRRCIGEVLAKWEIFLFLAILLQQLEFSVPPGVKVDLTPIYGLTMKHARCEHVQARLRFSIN
3',5'-cyclic-AMP phosphodiesterase 4B (Homo sapiens), sequence (Q07343 whole entry, looked up): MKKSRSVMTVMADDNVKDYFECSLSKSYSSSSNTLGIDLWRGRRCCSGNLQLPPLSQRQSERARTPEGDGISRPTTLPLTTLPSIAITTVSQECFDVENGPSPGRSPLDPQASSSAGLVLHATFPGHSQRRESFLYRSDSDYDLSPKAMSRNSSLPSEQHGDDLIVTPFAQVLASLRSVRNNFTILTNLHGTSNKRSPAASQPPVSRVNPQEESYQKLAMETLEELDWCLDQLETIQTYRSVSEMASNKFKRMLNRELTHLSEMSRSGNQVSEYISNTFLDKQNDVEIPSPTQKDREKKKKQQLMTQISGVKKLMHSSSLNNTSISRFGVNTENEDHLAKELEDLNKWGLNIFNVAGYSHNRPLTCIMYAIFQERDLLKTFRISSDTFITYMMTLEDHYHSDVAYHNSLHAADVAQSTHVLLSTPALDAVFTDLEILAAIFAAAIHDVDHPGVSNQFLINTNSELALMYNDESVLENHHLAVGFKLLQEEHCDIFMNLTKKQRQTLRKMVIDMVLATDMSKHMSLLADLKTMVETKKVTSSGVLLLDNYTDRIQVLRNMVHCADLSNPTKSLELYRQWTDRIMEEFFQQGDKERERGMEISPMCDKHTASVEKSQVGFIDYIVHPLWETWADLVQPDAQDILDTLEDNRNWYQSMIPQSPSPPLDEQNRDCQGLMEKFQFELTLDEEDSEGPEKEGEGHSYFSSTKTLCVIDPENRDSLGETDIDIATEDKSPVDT
Glucocorticoid receptor (Homo sapiens), sequence (P04150 whole entry, looked up, the tested form may be a part): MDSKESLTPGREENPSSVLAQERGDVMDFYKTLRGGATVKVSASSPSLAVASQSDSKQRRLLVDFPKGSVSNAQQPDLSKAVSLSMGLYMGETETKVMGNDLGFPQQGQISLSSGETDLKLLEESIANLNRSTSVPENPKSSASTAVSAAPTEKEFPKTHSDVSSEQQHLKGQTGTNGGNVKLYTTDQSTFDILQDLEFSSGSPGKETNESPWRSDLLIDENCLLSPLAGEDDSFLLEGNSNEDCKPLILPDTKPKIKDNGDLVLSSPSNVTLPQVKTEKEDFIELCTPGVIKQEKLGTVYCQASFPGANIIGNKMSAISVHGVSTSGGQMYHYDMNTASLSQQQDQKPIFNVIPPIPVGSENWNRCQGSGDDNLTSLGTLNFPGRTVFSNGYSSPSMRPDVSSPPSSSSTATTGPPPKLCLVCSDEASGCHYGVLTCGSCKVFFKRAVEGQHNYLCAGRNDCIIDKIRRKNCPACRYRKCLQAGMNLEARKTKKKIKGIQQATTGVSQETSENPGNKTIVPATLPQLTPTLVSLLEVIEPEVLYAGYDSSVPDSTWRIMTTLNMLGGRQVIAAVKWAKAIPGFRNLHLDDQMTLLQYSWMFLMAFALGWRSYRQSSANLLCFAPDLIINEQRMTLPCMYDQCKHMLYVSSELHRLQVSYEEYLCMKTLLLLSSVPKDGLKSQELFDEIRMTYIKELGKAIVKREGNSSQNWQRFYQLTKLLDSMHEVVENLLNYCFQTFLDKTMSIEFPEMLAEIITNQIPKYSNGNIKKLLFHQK

SMILES: C[C@]1(O)CC[C@H]2[C@@H]3CCC4=CC(=O)CC[C@]4(C)[C@@]3(F)[C@@H](O)C[C@@]21C
- Potency [1]: > 92 µM
- Potency [2]: > 92 µM
- Potency [3]: > 92 µM
- Potency [4]: > 92 µM
- Potency [5]: > 92 µM
- outcome [6]: inactive
- outcome [7]: inactive
- Potency [8]: inactive
- Potency [9]: inactive
- Potency [10]: inactive
- outcome [11]: inactive
- outcome [12]: inactive

SMILES: COc1ccc2c(c1)C13CCCC[C@@H]1C(C2)N(C)CC3 (stereo partly specified)
- outcome [13]: inactive
- activity change, negative = inhibition ([14]; at 17.2 µM (top of the series)): -1.88%
- outcome [15]: inactive
- Potency [16]: > 20.6 µM
- Potency [17]: > 20.6 µM
- outcome [6]: inactive
- outcome [18]: inactive

SMILES: C[C@]12CCC(=O)C=C1CC[C@@H]1[C@@H]2CC[C@@]2(C)[C@H]1CC[C@]2(C)O
- Potency [1]: > 92 µM
- Potency [4]: > 92 µM
- Potency [5]: > 92 µM
- outcome [6]: inactive
- activity change, negative = cytotoxicity [19]: -123% (active)
- Potency [8]: inactive
- outcome [12]: inactive

SMILES: O=C(O)CCCc1ccc(N(CCCl)CCCl)cc1
- outcome [13]: inactive
- Potency [20]: inactive
- Potency [2]: 22.8 µM (active)
- Potency [3]: 18.6 µM (active)
- Potency [4]: > 92 µM
- activity change, negative = inhibition ([14]; at 17.2 µM (top of the series)): -26.3%
- activity change, negative = inhibition ([14]; at 38 µM (top of the series)): -2.19%
- outcome [15]: inactive
- outcome [6]: inactive
- outcome [7]: inactive
- Potency [8]: inactive
- Potency [10]: 3.16 µM (active)
- outcome [11]: inactive
- outcome [12]: inactive
- outcome [18]: inactive

SMILES: CNC(C)(C)Cc1ccccc1
- outcome [13]: inactive
- Potency [20]: inactive
- activity change, negative = inhibition ([14]; at 17.2 µM (top of the series)): -3.4%
- outcome [15]: inactive
- Potency [16]: > 20.6 µM
- Potency [17]: > 20.6 µM
- outcome [6]: inactive
- outcome [18]: inactive

SMILES: CC(NC(C)(C)C)C(=O)c1cccc(Cl)c1 (stereo unspecified)
- outcome [13]: inactive
- activity change, negative = inhibition ([14]; at 17.2 µM (top of the series)): -27.5%
- outcome [15]: inactive
- Potency [16]: > 20.6 µM

SMILES: O=P1(N(CCCl)CCCl)NCCCO1 (stereo unspecified)
- outcome [13]: inactive
- Potency [20]: inactive
- Potency [1]: > 92 µM
- Potency [2]: > 92 µM
- Potency [3]: > 92 µM
- Potency [4]: > 92 µM
- Potency [5]: > 92 µM
- activity change, negative = inhibition ([14]; at 38 µM (top of the series)): 4.3%
- Potency [16]: > 46 µM
- Potency [17]: > 46 µM
- outcome [6]: inactive
- outcome [7]: inactive
- activity change, negative = cytotoxicity [19]: 2.35%
- Potency [8]: inactive
- Potency [9]: inactive
- Potency [10]: inactive
- outcome [11]: inactive
- outcome [12]: inactive
- outcome [18]: inactive

SMILES: CC(C)N(CCC(C(N)=O)(c1ccccc1)c1ccccn1)C(C)C (stereo unspecified)
- outcome [13]: inactive
- outcome [15]: inactive

SMILES: COP(=S)(OC)Oc1ccc(SC)c(C)c1
- Potency [1]: > 92 µM
- Potency [2]: > 92 µM
- Potency [3]: > 92 µM
- Potency [4]: > 92 µM
- Potency [5]: > 92 µM
- outcome [7]: inactive
- activity change, negative = cytotoxicity [19]: -11.1%
- Potency [8]: inactive
- Potency [9]: inactive
- Potency [10]: inactive
- outcome [11]: inactive
- outcome [12]: inactive
